Assay [1] concerns Human papillomavirus type 1a protein E7 (residues 44-93). The assay is described as follows: HPV1a E7 fragment binders on microarrays, primary screen, biochemical, small-molecule microarray, residues 44-93, 635 nm fluorescence (AID 1108).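 Further: E7 fragment applied at 1 µg/mL in TBST for 1 h at 4 C; score combines spot fluorescence with its signal to noise ratio.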 As to conditions: small-molecule microarray binding, fluorescence 635 nm; higher = more signal.
The nature of assay [2]: modulators of HCV replicon luciferase signal, primary screen, HCV replication inhibitor project, Huh7 cells, luciferase reporter (AID 1109).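 Further: huh7 hepatoma cells harbouring a luciferase neomycin HCV replicon reporter; luciferase luminescence as measure of HCV replicon replication; test concentration not given here.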 The following applies: 48 h, higher = more signal.
The target in assay [3] is Left-right determination factor 2 (Homo sapiens) (UniProt O00292). The assay is described as follows: LEFTY2 binders on small-molecule microarrays, primary screen, biochemical, small-molecule microarray, 635 nm fluorescence scan (AID 1110). The following applies: LEFTY2 binding, higher = more signal.
Assay [4] addresses Calmodulin-1 (Homo sapiens) (UniProt P0DP23). The assay is described as follows: CALM1 binders on microarrays, EGTA buffer, profiling panel, biochemical, small-molecule microarray, Cy5-labelled CALM1 (AID 1111).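 Further: labelled calmodulin applied in Tris saline Tween buffer holding calcium plus EGTA and DTT.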 The following applies: Cy5-CALM1 binding fluorescence, higher = more signal.
Assay [5] shares this target. The assay is described as follows: calcium-bound CALM1 binders on microarrays, profiling panel, artefact control for SMM control-protein annotation, biochemical, small-molecule microarray, Cy5-labelled CALM1, plus calcium (AID 1112).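 Further: score merges spot fluorescence with signal to noise from triplicate slides.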 The following applies: Cy5-CALM1 binding fluorescence, higher = more signal.
A short description of assay [6]: small-molecule microarray binders of probe aWnt5a, primary screen, biochemical, biotinylated probe, 635/667 nm fluorescence (AID 1113).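 Further: score merges 667 nm fluorescence intensity with signal-to-noise per printed feature.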 The following applies: higher = more signal.
Assay [7] is described as follows: small-molecule microarray binders of probe aShh, primary screen, biochemical, biotinylated probe, 635/667 nm fluorescence (AID 1114).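 Further: probe is biotin-labelled aShh protein from a stem cell growth factor screen; measures binding of labelled protein to compounds printed on the slide; score merges feature fluorescence at 667 nm with signal-to-noise.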 The following applies: higher = more signal.
Assay [8] can be described thus: small-molecule microarray binders of probe aNog, primary screen, biochemical, biotinylated probe, 635/667 nm fluorescence (AID 1115).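 Further: probe is biotinylated aNog protein used at 0.15 µg/mL for 1 h at 4 C; z-score combines 667 nm fluorescence of each spot with its signal to noise.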 As to conditions: higher = more signal.
Assay [9] concerns the target Torsin-1A-interacting protein 1 (Homo sapiens) (UniProt Q5JTV8). The assay is described as follows: LAP1 binders from COS7 cell lysate, primary screen, small-molecule microarray, 635/667 nm fluorescence (AID 1116). As to conditions: COS7-hLAP1 lysate binding, 635 nm fluorescence, higher = more signal.
The target in assay [10] is Alpha-bungarotoxin (Bungarus multicinctus) (UniProt P60615). The assay is described as follows: alpha-bungarotoxin binders on microarray, profiling panel, artefact control for SMM control protein annotation, biochemical, small-molecule microarray, Alexa647 label, 635/667 nm fluorescence (AID 1117). The following applies: alpha-BTX-A647 binding fluorescence, higher = more signal.

For the next assay, the target named is Albumin (Bos taurus) (UniProt P02769). The assay is described as follows: bovine serum albumin binders on microarray, profiling panel, artefact control for SMM control protein annotation, biochemical, small-molecule microarray, Alexa647 label, 635/667 nm fluorescence (AID 1118).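 Further: score merges 667 nm emission intensity and signal-to-noise per printed compound spot.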 As to conditions: BSA-A647 binding, fluorescence 635 nm, higher = more signal.
The nature of assay [11]: small-molecule microarray binders of probe aXIP, primary screen, biochemical, NeuroSMM set, 635/667 nm fluorescence (AID 1119).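 Further: probe is the protein aXip251-270 applied at 1 µg/mL to compound-printed slides; binding of probe to printed compounds measured as 667 nm fluorescence plus signal to noise.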 The following applies: higher = more signal, called active from +8 up or from −8 down.
Assay [12] in a line: small-molecule binders of probe aNOTCH3, primary screen, biochemical, small-molecule microarray, 635/667 nm fluorescence (AID 1120).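 Further: probe is a biotin-tagged antibody raised against NOTCH3 rather than NOTCH3 protein; score merges spot fluorescence near 667 nm with spot signal to noise.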 As to conditions: higher = more signal.
Assay [13] in a line: small-molecule binders of probe aNOTCH2, primary screen, biochemical, small-molecule microarray, 635/667 nm fluorescence (AID 1121).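 Further: score merges feature fluorescence read at 667 nm with its signal to noise.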 As to conditions: higher = more signal.
For assay [14], the target named is Carbonic anhydrase 2 (Homo sapiens) (UniProt P00918). The assay is described as follows: CAII small-molecule binders, profiling panel, biochemical, small-molecule microarray, Alexa647-labelled CAII (AID 1122). The following applies: CAII-A647 binding fluorescence, higher = more signal.
The nature of assay [15]: COS7 lysate on small-molecule microarray, probe aHis, 635 nm (AID 1123).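 Further: z-score combines 667nm fluorescence intensity with signal-to-noise per printed compound spot.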 As to conditions: COS7 cell lysate, fluorescence, higher = more signal.
Assay [16] is described as follows: compound binding in COS7 lysate, probe aLAP1, primary screen, cell lysate, small-molecule microarray (AID 1124).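 Further: lysate comes from COS7 cells expressing LAP1 and is applied at 0.3 µg/mL; score merges spot fluorescence near 667 nm with signal-to-noise over triplicate slides.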 As to conditions: probe aLAP1, fluorescence, higher = more signal.
A further assay concerns Sam68 (KHDRBS1). The assay is described as follows: Sam68 small-molecule binders, primary screen, biochemical, small-molecule microarray, 635 nm fluorescence (AID 1125).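 Further: score merges 667 nm channel intensity with signal to noise over triplicate slides.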 The following applies: small-molecule microarray binding, higher = more signal.
Assay [17] relates to Chordin-like protein 2 (CHRDL2). Put plainly: CHRDL2 small-molecule binders, primary screen, biochemical, small-molecule microarray, 635 nm fluorescence (AID 1126).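 Further: printed compound slides probed with Chrdl2 protein at 4 µg/mL for 1 h at 4 C; score merges 667 nm emission intensity with signal to noise over three replicate slides.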 The following applies: small-molecule microarray binding, fluorescence 635 nm; higher = more signal.
For assay [18], the target named is Concanavalin-A (Canavalia ensiformis) (UniProt P02866). Put plainly: ConA small-molecule binders, primary screen, artefact control for SMM control protein annotation, biochemical, small-molecule microarray, Alexa647 label, 635 nm (AID 1127).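 Further: z combines 667 nm emission intensity with signal-to-noise across three replicate slides.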 The following applies: ConA-A647 binding fluorescence, higher = more signal.

The structures appear in SMILES notation. Active and inactive are the calls of the source.

Concanavalin-A (Canavalia ensiformis), sequence (P02866 whole entry, looked up): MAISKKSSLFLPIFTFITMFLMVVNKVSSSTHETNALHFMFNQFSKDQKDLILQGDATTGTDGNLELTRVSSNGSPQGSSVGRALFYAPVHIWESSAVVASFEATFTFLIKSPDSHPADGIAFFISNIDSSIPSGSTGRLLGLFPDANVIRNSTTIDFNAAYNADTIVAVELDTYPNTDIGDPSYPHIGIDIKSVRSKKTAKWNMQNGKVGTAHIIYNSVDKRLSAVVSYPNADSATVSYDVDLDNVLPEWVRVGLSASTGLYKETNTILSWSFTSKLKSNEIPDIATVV
Left-right determination factor 2 (Homo sapiens), sequence (O00292 whole entry, looked up): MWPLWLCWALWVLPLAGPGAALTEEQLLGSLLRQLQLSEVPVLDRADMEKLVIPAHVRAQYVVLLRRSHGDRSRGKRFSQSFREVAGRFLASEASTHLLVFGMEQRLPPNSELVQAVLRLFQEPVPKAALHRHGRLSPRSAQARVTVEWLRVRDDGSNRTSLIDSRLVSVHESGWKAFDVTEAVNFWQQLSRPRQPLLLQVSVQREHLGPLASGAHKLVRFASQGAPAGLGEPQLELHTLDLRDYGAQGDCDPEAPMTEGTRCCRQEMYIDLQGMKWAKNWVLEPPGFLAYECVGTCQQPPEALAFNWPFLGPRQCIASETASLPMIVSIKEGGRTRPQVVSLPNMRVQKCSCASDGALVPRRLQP
Albumin (Bos taurus), sequence (P02769 whole entry, looked up): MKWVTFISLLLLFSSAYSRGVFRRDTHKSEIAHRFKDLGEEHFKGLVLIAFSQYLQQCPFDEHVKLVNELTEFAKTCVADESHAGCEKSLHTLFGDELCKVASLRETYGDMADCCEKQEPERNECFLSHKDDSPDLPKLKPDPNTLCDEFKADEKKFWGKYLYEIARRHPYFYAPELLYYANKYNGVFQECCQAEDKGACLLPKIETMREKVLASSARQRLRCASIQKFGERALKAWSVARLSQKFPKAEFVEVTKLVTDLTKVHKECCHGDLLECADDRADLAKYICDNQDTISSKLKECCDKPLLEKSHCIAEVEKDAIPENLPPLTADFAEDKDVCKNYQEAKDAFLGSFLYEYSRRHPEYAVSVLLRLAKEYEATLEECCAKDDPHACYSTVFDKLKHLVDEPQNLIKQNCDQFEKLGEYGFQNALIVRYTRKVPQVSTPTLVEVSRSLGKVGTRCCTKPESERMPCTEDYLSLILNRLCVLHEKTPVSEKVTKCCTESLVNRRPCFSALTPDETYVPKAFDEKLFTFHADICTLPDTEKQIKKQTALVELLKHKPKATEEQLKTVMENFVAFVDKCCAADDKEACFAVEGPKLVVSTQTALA
Torsin-1A-interacting protein 1 (Homo sapiens), sequence (Q5JTV8 whole entry, looked up): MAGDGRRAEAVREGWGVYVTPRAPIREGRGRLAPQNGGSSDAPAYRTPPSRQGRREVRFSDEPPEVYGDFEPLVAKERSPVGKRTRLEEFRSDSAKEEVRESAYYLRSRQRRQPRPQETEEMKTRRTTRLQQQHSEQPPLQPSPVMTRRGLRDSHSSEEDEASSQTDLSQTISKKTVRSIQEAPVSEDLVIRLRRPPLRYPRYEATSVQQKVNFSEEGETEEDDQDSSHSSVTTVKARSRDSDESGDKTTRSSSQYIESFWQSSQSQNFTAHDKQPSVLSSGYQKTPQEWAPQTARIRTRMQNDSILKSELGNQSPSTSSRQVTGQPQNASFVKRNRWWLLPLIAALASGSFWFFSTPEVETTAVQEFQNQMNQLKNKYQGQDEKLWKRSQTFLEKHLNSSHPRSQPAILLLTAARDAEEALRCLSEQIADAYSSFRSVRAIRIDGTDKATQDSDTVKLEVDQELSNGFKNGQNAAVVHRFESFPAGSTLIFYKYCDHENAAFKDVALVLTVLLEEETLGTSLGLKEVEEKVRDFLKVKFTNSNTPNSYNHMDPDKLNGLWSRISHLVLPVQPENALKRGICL
Alpha-bungarotoxin (Bungarus multicinctus), sequence (P60615 whole entry, looked up): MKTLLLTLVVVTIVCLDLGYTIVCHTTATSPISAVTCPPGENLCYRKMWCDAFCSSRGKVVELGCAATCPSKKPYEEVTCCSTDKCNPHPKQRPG

Take `COC(=O)[C@@]1(Cc2ccc(OC)cc2)[C@H]2c3cc(C(=O)N(C)C)n(Cc4cc(C)n(C)n4)c3C[C@H]2CN1C(=O)c1ccccc1`: the composite z-score is 1.52 in assay [1]; -0.198 in assay [3]; 0.239 in assay [4]; 0.529 in assay [5]; 0.596 in [6]; 0.964 in assay [7]. In addition, the composite z-score in assay [8] is 1.11; in assay [9], 1.2; in assay [10] it was -0.329; with Albumin (Bos taurus) it was 0.19; in assay [12], 0.166; in [13] it was 0.0736. Moreover, the composite z-score is 0.88 in assay [14]; 3.4 in assay [15]; 0.898 in assay [16]; 1.06 with Sam68 (KHDRBS1); -0.285 in assay [17]; -0.307 in assay [18]. The compound further showed a z-score in assay [2] of -0.952. Also, in assay [11], the composite Z-score was 0.638 (inactive).

With `COc1ccc([Si](C)(C)[C@@H]2[C@@H](CC(=O)N3Cc4ccccc4C[C@H]3CO)O[C@]3(C(=O)N(Cc4cccc(N5CCCCC5=O)c4)c4ccccc43)[C@H]2C)cc1`, the composite z-score in assay [1] is 1.09; in [3] it was 0.709; in [4], 0.836; in [5], -0.219; in assay [6], -0.0585; in [7] it was 0.0557. For the same compound, the composite z-score in assay [8] was 0.228; in [9], 1.11; in [10], 1.9; with Albumin (Bos taurus) it was -0.565; in [12] it was 0.0425; in assay [13], -0.133. For the same compound, the composite z-score in [14] is -0.0599; in assay [15], 0.977; in [16] it was 0.426; in the assay on Sam68 (KHDRBS1) it was 1.29; in assay [17], 1.28; in assay [18], 1.13. In assay [2], the z-score is -3.47. In assay [11], the composite Z-score is 0.436 (inactive).

As for `O=C(O)[C@]1(CCS(=O)(=O)c2ccccc2)N=C(c2ccc(OCCCO)cc2)O[C@@H]1c1ccccc1`, the composite z-score was 0.0626 in assay [1]; -0.004 in assay [3]; 0.737 in assay [4]; 0.4 in assay [5]; 0.0216 in assay [6]; -0.0322 in assay [7]. For the same compound, the composite z-score is 1.82 in [8]; -0.357 in assay [9]; -0.0315 in assay [10]; 0.815 in the assay with Albumin (Bos taurus); 0.196 in assay [12]; 0.197 in assay [13]. For the same compound, the composite z-score is 0.858 in [14]; 2.59 in assay [15]; 0.341 in assay [16]; 0.541 with Sam68 (KHDRBS1); -0.0616 in assay [17]; -0.251 in assay [18]. The z-score in assay [2] was -0.0254. Moreover, the composite Z-score in assay [11] was 0.207 (inactive).

As to `CCCC=C(CCC)[C@@H](NC(=O)Cc1ccccc1)c1ccc(C(=O)OC)cc1`, the composite z-score was 1.08 in assay [1]; 0.0461 in assay [3]; 1.22 in assay [4]; 0.499 in assay [5]; 0.748 in assay [6]; 2.15 in assay [7]. For the same compound, the composite z-score is 1.79 in assay [8]; -0.481 in assay [9]; 1.66 in assay [10]; 0.506 with Albumin (Bos taurus); 0.934 in assay [12]; 0.0754 in assay [13]. The composite z-score in assay [14] stood at 0.405; in [15] it was 1.69; in assay [16], 0.615; in the assay with Sam68 (KHDRBS1), 0.844; in assay [17], 0.549; in [18], 0.31. In assay [2], this compound showed a z-score of -1.11. Also, the composite Z-score in [11] was 0.0119 (inactive).

Consider `COc1ccc(CCNC(=O)[C@@H]2c3ccccc3C(=O)N(Cc3ccccc3)[C@H]2c2ccc(CO)cc2)cc1`, for which the composite z-score is 1.43 in assay [1]; 0.117 in [3]; -0.0056 in assay [4]; -0.904 in assay [5]; -0.0512 in assay [6]; -0.0813 in assay [7]. The composite z-score in assay [8] was -0.293; in assay [9], 1.15; in [10], 0.36; in the assay with Albumin (Bos taurus) it was 0.286; in assay [12], -0.199; in assay [13], -0.0562. The composite z-score in assay [14] worked out at 0.735; in assay [15], 1.64; in assay [16], 1.36; with Sam68 (KHDRBS1), 1.34; in [17] it was 0.156; in assay [18], 0.526. In addition, the z-score in assay [2] is -1.17. The composite Z-score in assay [11] was -0.149 (inactive).
